Experiments:
Format in all cases: functional
Plasmodium falciparum [1] = experiment: GSK_TCMDC: Inhibition of Plasmodium falciparum 3D7 in whole red blood cells, using parasite LDH activity as an index of growth. Test compounds present at 2uM
Plasmodium falciparum [2] = experiment: GSK_TCMDC: Inhibition of Plasmodium falciparum Dd2 in whole red blood cells, using parasite LDH activity as an index of growth. Test compounds present at 2uM
HepG2 = experiment: GSK_TCMDC: Percent inhibition of human HepG2 cell line. Test compounds present at 10uM.

SMILES	Inhibition (Plasmodium falciparum [1]) [%]	Inhibition (Plasmodium falciparum [2]) [%]	Inhibition (HepG2) [%]
CC(C)(C)c1ccc(NC(=O)c2ccc(CN3CCCN(Cc4ccsc4)CC3)cc2)cc1.O=C(O)C(F)(F)F	96	0	50
Cc1ccc(NC(=O)N2CCC(n3c(-c4ccccc4)nc4cccnc43)CC2)cc1F	96	85	23
N#Cc1c(N)nc(SCC(=O)Nc2cc(C(F)(F)F)ccc2Cl)c(C#N)c1-c1cccs1	90	96	23
O=C(Nc1ccc(CCNCc2ccccc2)cc1)Nc1ccc(OC(F)(F)F)cc1.O=C(O)C(F)(F)F	100	22	0
CO/C(=C\C=C\c1cc2cc(Cl)c(Cl)cc2[nH]1)C(=O)NCCCN1CCN(Cc2ccccc2)CC1	94	65	45
COC(=O)c1cccc(CNCc2cccc(-c3cccc(-c4nc5cc(C(F)(F)F)ccc5[nH]4)c3)c2)c1.O=C(O)C(F)(F)F	100	69	7
COc1ccc(CCCCN2C(=O)C(c3ccccc3)(c3ccccc3)N=C2N)cc1.O=C(O)C(F)(F)F	97	95	40
COc1cc2cc(C(=O)Nc3ccccc3)c(N)nc2cc1OC	90	0	0
N#Cc1cccc(CN(Cc2ccc(Cl)c(Cl)c2)S(=O)(=O)c2cccc([N+](=O)[O-])c2)c1	100	73	3
CCNc1cc(C(=O)N[C@@H](Cc2ccccc2)[C@H](O)CNCCc2cccc(C(F)(F)F)c2)cc(N2CCCC2=O)c1.O=CO	96	93	7
O=C(CCc1cccnc1)Nc1cccc(-c2ccc(-c3nc4cc(C(F)(F)F)ccc4[nH]3)cc2)c1	93	0	38
Cl.Oc1ccc(CCCc2cc(Oc3c(I)cc(CCc4ncc[nH]4)cc3I)ccc2O)cc1	95	7	26
NC1=NC(c2ccccc2)(c2ccccc2)C(=O)N1CCCCc1ccccc1.O=CO	96	81	14
COc1ccc(Nc2nc(C)cc(NC3CCCC3)n2)cc1	98	59	34
CC(C)CNCc1cccc(-c2cccc(CN(CCN(C)C)C(=O)Nc3ccccc3)c2)c1.O=C(O)C(F)(F)F	99	62	34
CCC(=O)N[C@@H]1CN[C@@H](C#Cc2cc3c(Nc4ccc(OCc5cccc(F)c5)c(Cl)c4)ncnc3s2)C1	82	0	46
O=C(NCc1cccc(C(F)(F)F)c1)C1CCCN(C(=O)c2ccc(O)c(-c3ccc(Cl)c(Cl)c3)c2)C1 (configuration not stated)	94	32	1
O=C(c1ccc(OCCn2ccnc2)cc1)N1CCC(c2ccc(Br)cc2)C1 (configuration not stated)	100	99	49
Oc1ccc(Nc2ccnc3cc(Cl)ccc23)cc1	100	97	0

Source: ChEMBL document CHEMBL1157539, “Thousands of chemical starting points for antimalarial lead identification” (Nature, 2010)
